{"source": "PubChem BioAssay (NCI)", "note": "Several values for one entry are separate records, joined by “and”; a condition that tells them apart may be missing. Identical values can stand only once. The panel holds about 79,000 compounds, 15% with a hit somewhere; the sample as a whole holds those more often. Unmarked numbers belong to inactive results. Activity calls are given as the source filed them. No stated cut-off is given here; in the data, active means growth inhibition above about 70%; inactive means the rest.", "data": [{"test": "NCI Yeast Anticancer Drug Screen. Data for the mec2-1 strain (AID 157)", "conditions": "S. cerevisiae mec2-1 strain, at 3.7 µM, stronger effect = higher value", "procedure,_shortened": "(§1)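 Test agents were screened against the mec2-1 yeast strain, with defined DNA repair or cell cycle alteration. Growth was scored as inhibition against vehicle-only controls.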", "values": [{"smiles": "O=C1/C(=C/c2ccccc2)CCCC1CN1CCCCC1", "note": "(stereo not drawn)", "growth inhibition": "22%"}, {"smiles": "C#CCN(Cc1ccc2nc(N)[nH]c(=O)c2c1)c1ccc(C(=O)NC(CCC(=O)O)C(=O)O)cc1", "note": "(stereo not drawn)", "growth inhibition": "-6%"}, {"smiles": "CCOC1(c2cccc([N+](=O)[O-])c2)c2ccccc2Oc2ccccc21", "growth inhibition": "2%"}, {"smiles": "O=C(O)CNC(=S)Nc1ccccc1", "growth inhibition": "-21%"}, {"smiles": "N/C(=N/N=C/c1cc(Br)cc(Br)c1O)NO", "growth inhibition": "-62%"}, {"smiles": "C[Si](C)(C)/C=C/CCNC(C#N)c1ccccc1", "note": "(stereo not drawn)", "growth inhibition": "-23%"}, {"smiles": "CCCCCCCCCCCCCCCCOP(=O)(O)OCC(N)C(=O)O", "note": "(stereo not drawn)", "growth inhibition": "3%"}, {"smiles": "CC1=C(C(=O)NCc2ccccc2)C(c2ccccc2)C(C(=O)NCc2ccccc2)=C(C)N1", "growth inhibition": "-4%"}, {"smiles": "O=[N+]([O-])c1cc(S(=O)(=O)Nc2ccccc2)ccc1Nc1ccccc1", "growth inhibition": "19%"}, {"smiles": "COc1cc2ccnc(-c3c4ccccc4c(N)c4c(OC)c(OC)ccc34)c2cc1OC", "growth inhibition": "2%"}, {"smiles": "CCOC(=O)C(Br)C(Br)c1ccccc1Cl", "note": "(stereo not drawn)", "growth inhibition": "12%"}, {"smiles": "CCOC(=O)C1=C(C)NC(C)=C(C(=O)OCCNC(=O)c2ccc(N=[N+]=[N-])cc2)C1c1ccccc1C(F)(F)F", "note": "(stereo not drawn)", "growth inhibition": "4%"}, {"smiles": "Cc1cc(C)c(NC(=S)NC(=O)c2ccccc2)cc1C", "growth inhibition": "-61%"}, {"smiles": "CNCCCNc1c2ccccc2nc2cccc([N+](=O)[O-])c12", "growth inhibition": "87% (active)"}, {"smiles": "COc1c(O)c(C=O)c(Br)c(C=O)c1O", "growth inhibition": "6%"}, {"smiles": "Cc1c(C)c(C)c(CSC(=N)N)c(C)c1C", "growth inhibition": "-78%"}, {"smiles": "O=C(CSC(=S)N1CCCCC1)Nc1nc2c(s1)CCCC2", "growth inhibition": "-9%"}, {"smiles": "CNC(=O)OCc1c(COC(=O)NC)c(-c2ccc(Cl)cc2)n2c1CCC2", "growth inhibition": "-41%"}, {"smiles": "CC(=O)OC1CC2C(C)(C)C(=O)C=C[C@]2(C)C2CCC3(C)C(=CCC3[C@H](CO)C[C@H](O)C(=O)C(C)(C)O)[C@]12C", "note": "(stereo partly drawn)", "growth inhibition": "-56%"}, {"smiles": "CCCCCCOC(=O)NCCOC(=O)Nc1ccccc1", "growth inhibition": "3%"}, {"smiles": "C[C](C)(C)[Ge]([O][Ge]([c]1ccccc1)[c]1ccccc1)([O][Ge]([c]1ccccc1)[c]1ccccc1)[C](C)(C)C", "growth inhibition": "21%"}, {"smiles": "CCc1c(Cl)c(C)cc(O)c1Cl", "growth inhibition": "1%"}, {"smiles": "Cc1nc(Nc2ccccc2[N+](=O)[O-])sc1C(=O)CC(=O)C(=O)Nc1c(C(C)C)cccc1C(C)C", "growth inhibition": "4%"}, {"smiles": "O=[N+]([O-])c1cccc2nc3ccccc3c(NCCCn3ccnc3[N+](=O)[O-])c12", "growth inhibition": "55%"}, {"smiles": "CCCCCCC(O)CNCc1ccnc2ccc(OC)cc12", "note": "(stereo not drawn)", "growth inhibition": "13%"}, {"smiles": "Cc1c2cccc(Sc3ccccc3)c2c2c3c(cccc13)[S+](c1ccccc1)C2", "note": "(stereo not drawn)", "growth inhibition": "30%"}, {"smiles": "C=C1CCC(O)C/C1=C/C=C1\\CCCC2(C)C1CCC2C(C)CCCC(C)C", "note": "(stereo not drawn)", "growth inhibition": "-25%"}, {"smiles": "NC1=NNC2(C(N)=N1)c1ccccc1-c1ccccc12", "growth inhibition": "12%"}, {"smiles": "COc1cc2cc3c4cc(OC)c(OC)cc4cc[n+]3c(C)c2cc1OC", "growth inhibition": "-11%"}, {"smiles": "COC(=O)NC1C(C)OC(OC2C/C=C(/C)C3C=CC4C(OC5CC(OC6CC(O)C(OC7CC(O)C(OC)C(C)O7)C(C)O6)C(O)C(C)O5)C(C)CC(C)C4C3(C)/C(O)=C3\\C(=O)OC4(CC(C)C(CO)=CC4/C=C\\2C)C3=O)CC1(C)[N+](=O)[O-]", "note": "(stereo not drawn)", "growth inhibition": "-5%"}, {"smiles": "O=C1CSC(c2cccc(Cl)c2)N1c1ccc(-c2ccc(-n3c(-c4ccccc4)nc4ccccc4c3=O)cc2)cc1", "note": "(stereo not drawn)", "growth inhibition": "4%"}, {"smiles": "CCOC(=O)C(C(=O)OCC)=P(c1ccccc1)(c1ccccc1)c1ccccc1", "growth inhibition": "-1%"}, {"smiles": "COc1ccc(N=CN(C)C)c(C)c1", "growth inhibition": "-70%"}, {"smiles": "Cc1cc(S(=O)(=O)Nc2nnc3cnc4ccccc4n23)c(S)cc1Cl", "growth inhibition": "0%"}, {"smiles": "O=C(Oc1ccc2c(c1)CN(Cc1ccccc1)CO2)c1ccccc1", "growth inhibition": "0%"}, {"smiles": "CN(C)[C@@H]1C(=O)C(C(N)=O)=C(O)[C@@]2(O)C(=O)C3=C(O)c4c(O)cccc4C[C@H]3C[C@@H]12", "growth inhibition": "-4%"}, {"smiles": "O=[N+]([O-])c1ccc2c(c1)/C(=N/N=C1c3ccccc3Cc3ccccc31)c1cc([N+](=O)[O-])cc([N+](=O)[O-])c1-2", "growth inhibition": "78% (active)"}, {"smiles": "Cc1nc2c(Br)cc(Br)cc2c(=O)n1-c1ccccc1NC1OCC(O)C(O)C1O", "note": "(stereo not drawn)", "growth inhibition": "9%"}, {"smiles": "Cc1cc(N(CCOS(C)(=O)=O)CCOS(C)(=O)=O)ccc1C=Nc1ccc(-c2nc(Cc3ccccc3)sc2C)cc1", "growth inhibition": "4%"}]}, {"test": "NCI Yeast Anticancer Drug Screen. Data for the mec2-1 strain (AID 157)", "conditions": "S. cerevisiae mec2-1 strain, at 5.0 µM (retest, dose inferred, filed as 0.5), stronger effect = higher value", "procedure,_shortened": "as §1", "values": [{"smiles": "O=C1/C(=C/c2ccccc2)CCCC1CN1CCCCC1", "note": "(stereo not drawn)", "growth inhibition": "32%"}, {"smiles": "C#CCN(Cc1ccc2nc(N)[nH]c(=O)c2c1)c1ccc(C(=O)NC(CCC(=O)O)C(=O)O)cc1", "note": "(stereo not drawn)", "growth inhibition": "4% and -6%"}, {"smiles": "CCOC1(c2cccc([N+](=O)[O-])c2)c2ccccc2Oc2ccccc21", "growth inhibition": "3%"}, {"smiles": "O=C(O)CNC(=S)Nc1ccccc1", "growth inhibition": "50%"}, {"smiles": "N/C(=N/N=C/c1cc(Br)cc(Br)c1O)NO", "growth inhibition": "13%"}, {"smiles": "C[Si](C)(C)/C=C/CCNC(C#N)c1ccccc1", "note": "(stereo not drawn)", "growth inhibition": "98% (active)"}, {"smiles": "CCCCCCCCCCCCCCCCOP(=O)(O)OCC(N)C(=O)O", "note": "(stereo not drawn)", "growth inhibition": "12%"}, {"smiles": "CC1=C(C(=O)NCc2ccccc2)C(c2ccccc2)C(C(=O)NCc2ccccc2)=C(C)N1", "growth inhibition": "11%"}, {"smiles": "O=[N+]([O-])c1cc(S(=O)(=O)Nc2ccccc2)ccc1Nc1ccccc1", "growth inhibition": "39%"}, {"smiles": "COc1cc2ccnc(-c3c4ccccc4c(N)c4c(OC)c(OC)ccc34)c2cc1OC", "growth inhibition": "33%"}, {"smiles": "CCOC(=O)C(Br)C(Br)c1ccccc1Cl", "note": "(stereo not drawn)", "growth inhibition": "30%"}, {"smiles": "CCOC(=O)C1=C(C)NC(C)=C(C(=O)OCCNC(=O)c2ccc(N=[N+]=[N-])cc2)C1c1ccccc1C(F)(F)F", "note": "(stereo not drawn)", "growth inhibition": "1%"}, {"smiles": "Cc1cc(C)c(NC(=S)NC(=O)c2ccccc2)cc1C", "growth inhibition": "-16%"}, {"smiles": "CNCCCNc1c2ccccc2nc2cccc([N+](=O)[O-])c12", "growth inhibition": "89% (active)"}, {"smiles": "COc1c(O)c(C=O)c(Br)c(C=O)c1O", "growth inhibition": "16%"}, {"smiles": "Cc1c(C)c(C)c(CSC(=N)N)c(C)c1C", "growth inhibition": "54%"}, {"smiles": "O=C(CSC(=S)N1CCCCC1)Nc1nc2c(s1)CCCC2", "growth inhibition": "-4%"}, {"smiles": "CNC(=O)OCc1c(COC(=O)NC)c(-c2ccc(Cl)cc2)n2c1CCC2", "growth inhibition": "0%"}, {"smiles": "CC(=O)OC1CC2C(C)(C)C(=O)C=C[C@]2(C)C2CCC3(C)C(=CCC3[C@H](CO)C[C@H](O)C(=O)C(C)(C)O)[C@]12C", "note": "(stereo partly drawn)", "growth inhibition": "-10%"}, {"smiles": "CCCCCCOC(=O)NCCOC(=O)Nc1ccccc1", "growth inhibition": "-5%"}, {"smiles": "C[C](C)(C)[Ge]([O][Ge]([c]1ccccc1)[c]1ccccc1)([O][Ge]([c]1ccccc1)[c]1ccccc1)[C](C)(C)C", "growth inhibition": "29%"}, {"smiles": "CCc1c(Cl)c(C)cc(O)c1Cl", "growth inhibition": "46%"}, {"smiles": "Cc1nc(Nc2ccccc2[N+](=O)[O-])sc1C(=O)CC(=O)C(=O)Nc1c(C(C)C)cccc1C(C)C", "growth inhibition": "3%"}, {"smiles": "O=[N+]([O-])c1cccc2nc3ccccc3c(NCCCn3ccnc3[N+](=O)[O-])c12", "growth inhibition": "16%"}, {"smiles": "CCCCCCC(O)CNCc1ccnc2ccc(OC)cc12", "note": "(stereo not drawn)", "growth inhibition": "7%"}, {"smiles": "Cc1c2cccc(Sc3ccccc3)c2c2c3c(cccc13)[S+](c1ccccc1)C2", "note": "(stereo not drawn)", "growth inhibition": "28%"}, {"smiles": "C=C1CCC(O)C/C1=C/C=C1\\CCCC2(C)C1CCC2C(C)CCCC(C)C", "note": "(stereo not drawn)", "growth inhibition": "12%"}, {"smiles": "NC1=NNC2(C(N)=N1)c1ccccc1-c1ccccc12", "growth inhibition": "-1%"}, {"smiles": "COc1cc2cc3c4cc(OC)c(OC)cc4cc[n+]3c(C)c2cc1OC", "growth inhibition": "73% (active)"}, {"smiles": "COC(=O)NC1C(C)OC(OC2C/C=C(/C)C3C=CC4C(OC5CC(OC6CC(O)C(OC7CC(O)C(OC)C(C)O7)C(C)O6)C(O)C(C)O5)C(C)CC(C)C4C3(C)/C(O)=C3\\C(=O)OC4(CC(C)C(CO)=CC4/C=C\\2C)C3=O)CC1(C)[N+](=O)[O-]", "note": "(stereo not drawn)", "growth inhibition": "9%"}, {"smiles": "O=C1CSC(c2cccc(Cl)c2)N1c1ccc(-c2ccc(-n3c(-c4ccccc4)nc4ccccc4c3=O)cc2)cc1", "note": "(stereo not drawn)", "growth inhibition": "-9%"}, {"smiles": "CCOC(=O)C(C(=O)OCC)=P(c1ccccc1)(c1ccccc1)c1ccccc1", "growth inhibition": "1%"}, {"smiles": "COc1ccc(N=CN(C)C)c(C)c1", "growth inhibition": "46%"}, {"smiles": "Cc1cc(S(=O)(=O)Nc2nnc3cnc4ccccc4n23)c(S)cc1Cl", "growth inhibition": "2%"}, {"smiles": "O=C(Oc1ccc2c(c1)CN(Cc1ccccc1)CO2)c1ccccc1", "growth inhibition": "-15%"}, {"smiles": "CN(C)[C@@H]1C(=O)C(C(N)=O)=C(O)[C@@]2(O)C(=O)C3=C(O)c4c(O)cccc4C[C@H]3C[C@@H]12", "growth inhibition": "87% (active)"}, {"smiles": "O=[N+]([O-])c1ccc2c(c1)/C(=N/N=C1c3ccccc3Cc3ccccc31)c1cc([N+](=O)[O-])cc([N+](=O)[O-])c1-2", "growth inhibition": "24%"}, {"smiles": "Cc1nc2c(Br)cc(Br)cc2c(=O)n1-c1ccccc1NC1OCC(O)C(O)C1O", "note": "(stereo not drawn)", "growth inhibition": "10% and 22%"}, {"smiles": "Cc1cc(N(CCOS(C)(=O)=O)CCOS(C)(=O)=O)ccc1C=Nc1ccc(-c2nc(Cc3ccccc3)sc2C)cc1", "growth inhibition": "40% and -3%"}]}]}
